Molecules are shown by their SMILES. About 79,000 compounds went through this panel and 15% of them were active in at least one assay; those are over-represented in the sample as a whole. Unmarked numbers belong to inactive results. Calls of active or inactive are those of the source. No stated cut-off is given here; in the data, active means growth inhibition above about 70%; inactive means the rest.

Assay [1] is described as follows: NCI Yeast Anticancer Drug Screen. Data for the rad50 strain (AID 155).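 Further: 0% = growth of vehicle-only cultures of the same strain.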 Conditions: S. cerevisiae rad50 strain growth inhibition; at 50.0 µM; stronger effect = higher value. Put shortly: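 Readout: growth inhibition relative to vehicle-treated cultures. Compound exposure was carried out in a genetically defined yeast strain deficient in DNA damage repair.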
Assay [2] can be described thus: NCI Yeast Anticancer Drug Screen. Data for the mec2-1 strain (AID 157). Conditions: S. cerevisiae mec2-1 strain, at 50.0 µM, stronger effect = higher value. Put shortly: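 Using mec2-1 yeast: add compound, measure growth, express inhibition versus vehicle-treated cultures.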
Assay [3] in a line: NCI Yeast Anticancer Drug Screen. Data for the sgs1 mgt1 strain (AID 161).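 Further: 0% = growth of cultures given vehicle only.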 Conditions: S. cerevisiae sgs1 mgt1 strain, at 50.0 µM, stronger effect = higher value. Put shortly:
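Growth of a repair-deficient yeast mutant was monitored after compound treatment and expressed as inhibition relative to vehicle-treated cultures.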

A short description of assay [4]: NCI Yeast Anticancer Drug Screen. Data for the cln2 rad14 strain (AID 165).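 Further: 0% = growth equal to vehicle treated cultures.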 Conditions: S. cerevisiae cln2 rad14 strain, at 50.0 µM, stronger effect = higher value. The method in brief: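 Yeast strain cln2 rad14, bearing defects in cell cycle control and DNA repair, serves as the test system; values reflect growth inhibition compared with vehicle.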
Assay [5] is described as follows: NCI Yeast Anticancer Drug Screen. Data for the bub3 strain (AID 167). Conditions: S. cerevisiae bub3 mutant strain, at 50.0 µM, stronger effect = higher value. Put shortly: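 Readout: yeast growth inhibition, expressed relative to vehicle-only wells. The test organism is a mutant strain from a panel with lesions in DNA repair or checkpoint genes.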
Assay [6] in a line: NCI Yeast Anticancer Drug Screen. Data for the mlh1 rad18 strain (AID 175). Conditions: S. cerevisiae mlh1 rad18 strain growth inhibition; at 50.0 µM; stronger effect = higher value. Put shortly:
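Steps: expose repair-defective yeast to compound; measure growth; express inhibition against vehicle-treated controls.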

Regarding `O=C(Cc1ccccc1C(=O)O)c1ccccc1`, the growth inhibition in assay [1] is -16.6%; in assay [2], -18.6%; in assay [3], -23.6%; in assay [4], -24.4%; in assay [5] it was -25.1%; in assay [6], -13.3%.
On to `COc1ccc(C(=O)OC2CCCC2)cc1`, for which the growth inhibition was 45.8% in assay [1]; 6.95% in assay [2]; 39.5% in assay [3]; -9.5% in assay [4]; 9.6% in assay [5]; 24.7% in assay [6].
On to `CCC(=O)NCCCCCN1CCCCC1`, for which the growth inhibition in assay [1] was 8.55%; in assay [2], 5.35%; in assay [3], 9.75%; in assay [4] it was -15.6%; in assay [5], -1.1%; in assay [6], 9.05%.
As for `O=c1c2ccccc2nnn1OCc1ccccc1`, the growth inhibition in assay [1] is 24.5%; in assay [2], 3.1%; in assay [3] it was 11%; in assay [4], -39.5%; in assay [5], -12.3%; in assay [6], 3.95%.
On to `O=c1[nH]nc(-c2ccccc2)c2c1[nH]c1ccccc12`, for which the growth inhibition in assay [1] is -13.8%; in assay [2], -15.7%; in assay [3], -0.85%; in assay [4] it was -33.9%; in assay [5] it was -12.4%; in assay [6], -12.1%.
`CC(C)(C)/C(CC(=O)CCC(=O)Nc1ccc(Cl)cc1)=N\NC(N)=S`: the growth inhibition in assay [1] was 11.7%; in assay [2], -6.75%; in assay [3], 19.1%; in assay [4] it was 9.75%; in assay [5] it was 1.65%; in assay [6], 20.8%.
Consider `CCN(CC)c1cc2c(cc1Br)-c1ccccc1C2=O`, for which the growth inhibition in assay [1] is 4%; in assay [2], -2.9%; in assay [3] it was 5.7%; in assay [4] it was 52.2%; in assay [5], 7.95%; in assay [6] it was 36%.
Take `O=C(c1ccccc1)C(O)(c1ccccc1)c1ccccc1`: the growth inhibition in assay [1] is 37.5%; in assay [2], -18.2%; in assay [3] it was 3.8%; in assay [4], -31.1%; in assay [5], 22.1%; in assay [6], 0.8%.
`C[N+]1(C)CCCC(CN2c3ccccc3Sc3ccccc32)C1` (stereo unspecified): the growth inhibition was 10.8% in assay [1]; -3.85% in assay [2]; 7.85% in assay [3]; -13.4% in assay [4]; 5.9% in assay [5]; 15.4% in assay [6].
Regarding `CO/C(=N\N=C\c1cccc(C(F)(F)F)c1)c1ccncc1`, the growth inhibition in assay [1] is 27.3%; in assay [2] it was 6.4%; in assay [3], -2.2%; in assay [4], -6.05%; in assay [5], 5.1%; in assay [6], 12.2%.
`CCCCC(O)(CCCC)C(C)(C)C`: the growth inhibition in assay [1] was 3.7%; in assay [2], 4.05%; in assay [3], 0.6%; in assay [4], -30.9%; in assay [5], -0.2%; in assay [6] it was 9.3%.
Regarding `COC1CCC(/C(C#N)=C/C2CCC(OC)C(OC)C2)CC1` (stereo unspecified), the growth inhibition in assay [1] was 77.1% (active); in assay [2], 66.8%; in assay [3] it was 77.7% (active); in assay [4], -8.7%; in assay [5], 68.8%; in assay [6], 63%.
On to `Cc1nc(Nc2ccccc2)sc1C(=O)CC(=O)C(=O)NC12CC3CC(CC(C3)C1)C2`, for which the growth inhibition in assay [1] is 1.3%; in assay [2] it was 8.95%; in assay [3] it was 8.8%; in assay [4], -13.1%; in assay [5], 4.4%; in assay [6] it was -0.7%.
With `Cc1cccc(/C=C/C(=O)C(C)CN(C)C)c1` (stereo unspecified), the growth inhibition was 41.4% in assay [1]; 15.6% in assay [2]; 63% in assay [3]; 30.4% in assay [4]; 28.6% in assay [5]; 39.5% in assay [6].
In the case of `Cc1cccc2c(N=[N+]=[N-])cc(C(F)(F)F)nc12`, the growth inhibition in assay [1] was 5.35%; in assay [2], 6.7%; in assay [3], -0.6%; in assay [4], -43%; in assay [5], 12.7%; in assay [6] it was -1.4%.
For the compound `O=CCCn1[nH]c(=O)ccc1=O`, the growth inhibition in assay [1] was 2.4%; in assay [2], -4.65%; in assay [3], 15.9%; in assay [4] it was 20.2%; in assay [5], 25.1%; in assay [6] it was 12.9%.
As for `CC1=C[C@H](C[C@]2(C)c3c(c4c(C)cccc4oc3=O)O[C@@H]2C)OC1=O`, the growth inhibition in assay [1] is 1%; in assay [2] it was 24.4%; in assay [3] it was 11.3%; in assay [4], 17.2%; in assay [5], -3.2%; in assay [6], 33.2%.
Turning to `O=S(=O)(Cc1c[nH]c2ccccc12)c1ccccc1`, the growth inhibition in assay [1] is 34.1%; in assay [2], -3.2%; in assay [3] it was 31.1%; in assay [4] it was 11.3%; in assay [5] it was 20.5%; in assay [6] it was 37.6%.
On to `O=C(O)C12CCCCC1CCCC2` (stereo unspecified), for which the growth inhibition in assay [1] was 11.4%; in assay [2] it was 31.2%; in assay [3], -6.25%; in assay [4], 26.1%; in assay [5] it was -0.75%; in assay [6], 10.7%.
On to `O=C(Oc1c(Cl)cc(Cl)cc1Cl)c1ccc([N+](=O)[O-])cc1`, for which the growth inhibition was 9.2% in assay [1]; 10.8% in assay [2]; 5.45% in assay [3]; -8.65% in assay [4]; -9.45% in assay [5]; -1.15% in assay [6].
`CSCCC(Nc1ncnc2nc[nH]c12)C(=O)O` (stereo unspecified): the growth inhibition was -9.7% in assay [1]; 3.05% in assay [2]; 3.6% in assay [3]; -12.7% in assay [4]; 0.9% in assay [5]; -9.5% in assay [6].

The values above are taken from PubChem BioAssay (NCI).
